Source: PubChem
ANO1 activ: activators or potentiators of mouse TMEM16A chloride channel; Q8BHY3; HEK293 TMEM16A/YFP-H148Q/I152L, iodide quench fluorescence; active compounds read low; B-score at 10 µM; actives 0.3% (n = 340,000); AID 623877;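 active = fluorescence-ratio B-score plate-corrected deviation score at least 3 library SD below zero, with starting fluorescence score within 5 deviations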;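 also: channel opened by trigger with iodide after compound preincubation; score built on the fluorescence ratio of max minus min over baseline; more negative score means more quench and so TMEM16A activation or potentiation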
NTR1 agonist: activates human neurotensin receptor 1 | P30989 | NTR1-U2OS beta-arrestin-GFP spot imaging, agonist mode | activation, % at 20 µM | actives 0.17% (n = 330,000);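 active = activation at or above 40% of the spot to cytoplasm intensity ratio, with at least 20 cells analyzed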;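 also: 0% = DMSO without peptide and 100% = 100 nM NTR1 peptide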
Target sequence (P30989 whole entry, looked up): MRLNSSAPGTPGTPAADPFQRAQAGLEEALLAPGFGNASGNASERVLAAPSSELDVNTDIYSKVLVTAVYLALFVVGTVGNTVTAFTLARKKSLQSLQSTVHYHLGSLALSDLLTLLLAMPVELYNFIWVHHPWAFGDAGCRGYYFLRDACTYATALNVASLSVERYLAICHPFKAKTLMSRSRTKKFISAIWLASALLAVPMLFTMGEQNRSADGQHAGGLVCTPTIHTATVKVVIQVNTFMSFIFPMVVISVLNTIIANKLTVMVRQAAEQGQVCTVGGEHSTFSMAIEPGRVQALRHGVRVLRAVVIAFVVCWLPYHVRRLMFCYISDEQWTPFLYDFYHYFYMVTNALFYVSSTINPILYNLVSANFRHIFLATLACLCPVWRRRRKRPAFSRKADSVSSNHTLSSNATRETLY
CHO-K1 Ca antag: M1 antagonist counterscreen hit in parental CHO-K1 cells; ATP-induced calcium, Fluo-8 fluorescence; inhibition, % at 3 µM; actives 0.6% (n = 360,000); AID 602250;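 active = inhibition above a per-plate cutoff, the plate's mean sample inhibition plus 3 SD, cut at about 24% in these data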;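 also: 0% = DMSO plus EC80 ATP and 100% = DMSO alone without ATP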
ANO1 block: mouse TMEM16A channel inhibition, primary screen. Q8BHY3. HEK293 TMEM16A/YFP iodide influx fluorescence, ionomycin. normalized B-score (activity score, 25-100; higher = stronger inhibition) at 10 µM. actives 1.2% (n = 310,000);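 active = ratio plate-corrected score three or more library SD toward inhibition, starting fluorescence score within five deviations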;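 also: score derived from kinetic fluorescence span divided by baseline fluorescence per well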
M1 PAM parental: nonselective activator or artifact in parental CHO-K1 calcium assay. ATP EC20, Fluo-8 calcium fluorescence; 0% at ATP EC20, 100% at ATP max. activation, % at 3 µM. actives 0.02% (n = 360,000);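 active = activation above the run cutoff, the mean activation of all test compounds plus 3 SD, cut at about 40% in these data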;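 also: peak over basal fluorescence ratio in a 140 s read after ATP addition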
CHO-K1 Ca ag: M1 agonist counterscreen hit in parental CHO-K1 cells | Fluo-8 calcium fluorescence; scaled to maximal ATP response, vehicle zero | activation, % at 3 µM | actives 0.48% (n = 360,000) | AID 602248; in the data active = activation above about 15%;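 also: untransfected CHO-K1 host cells lacking M1 receptor as counterscreen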
TMEM16A reconf: re-confirmation of mouse TMEM16A chloride channel inhibitors; inhibition, % at 10 µM; actives 39% (n = 2,300); shares compounds with ANO1 block; HEK293 TMEM16A/YFP-H148Q, iodide quench fluorescence; ionomycin added to raise cell calcium;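 active = mean duplicate percent inhibition, scaled so buffer wells are 0 and the reference blocker 100, over three buffer SD above buffer mean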
TMEM16A Ca cntr: counter-screen for TMEM16A inhibitors: effect on calcium mobilization. calcium response (% of ionomycin), % at 10 µM. TMEM16A/YFP HEK293, Fluo4 calcium mobilization. actives 2% (n = 2,300). shares compounds with ANO1 block;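 active = duplicate-averaged calcium signal over 20% of the ionomycin maximum, relative to buffer baseline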;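 also: each well's signal is peak minus trough fluorescence divided by its pre-addition baseline; 0% = buffer wells and 100% = ionomycin wells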
Parental YFP cnt: counter-screen for TMEM16A inhibitors: effect in parental YFP-HEK293 cells; AID 652233; YFP ratio F(max-min)/F0 at 10 µM; shares compounds with ANO1 block; iodide YFP quench, ionomycin; 2,300 tested, under 10 active;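 active = yellow fluorescent protein signal ratio exceeding the buffer control mean by over 5 SD of those controls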;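 also: ratio is mean of duplicate wells from kinetic YFP trace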
ClC-1 inh: selectivity of TMEM16A inhibitors: inhibition of rat ClC-1 chloride channel | shares compounds with ANO1 block | CHO ClC-1-YFP, iodide influx fluorescence quench; iodide control reads 0, buffer control 100 | ratio percent, % at 10 µM | 2,300 tested, under 10 active | AID 652236;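 active = duplicate-mean ratio percent above the mean of iodide-only control wells, which defines zero, plus 5 of their SD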;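 also: higher percent means stronger block of ClC-1 iodide influx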
* marks the source's active call; other numbers are inactive results; i = inactive; / = no result shown. An excerpt weighted towards active compounds, which were near 2.2% of everything screened.

SMILES	ANO1 activ	NTR1 agonist	CHO-K1 Ca antag	ANO1 block	M1 PAM parental	CHO-K1 Ca ag	TMEM16A reconf	TMEM16A Ca cntr	Parental YFP cnt	ClC-1 inh
COc1cccc(CNCCc2c[nH]c3ccccc23)c1OCc1ccccc1	i	10	12	25*	5	21*	54%*	i	-0.85	-18
CC(C)c1cc(C(=O)N2CCCC(CCC(=O)N3CCN(c4ccccn4)CC3)C2)no1 (stereo not given)	i	0	-1	25*	10	6	i	i	-1	-18
COc1ccc(NC(=O)COC(=O)C2CCCN2C(=O)OC(C)(C)C)cc1Cl (stereo not given)	/	/	1	/	5	2	/	/	/	/
O=C1N(Cc2ccccc2F)c2ccccc2C12OCCCO2	i	2	-1	100*	14	0	i	i	-1.1	-9
CCC(=O)OCOc1ccc(/C=C2/CCC(CN(C)C)C2=O)cc1 (stereo not given)	i	/	-9	/	-2	2	/	/	/	/
CC(=O)c1ccc(NC(=O)CN2C(=O)/C(=C/C=C/c3ccccc3)SC2=S)cc1	i	0	-8	i	19	1	/	/	/	/
CC1(C)Oc2ccc3ccc(=O)oc3c2/C(=C/Nc2ccc(O)cc2)C1=O	i	25	-2	i	13	3	/	/	/	/
CCOc1ccc(N(C)S(=O)(=O)c2cc(-c3cc(C)no3)ccc2C)cc1	i	8	1	100*	-17	2	31%*	i	-0.92	-16
CCCOc1ccccc1C1CC(=O)Nc2cc3c(cc21)OCCO3 (stereo not given)	i	6	3	100*	23	2	26%*	i	-0.88	-17
Cc1cc(C)c2cc3c(N)c(C(=O)Nc4c(C)[nH]c(=O)[nH]c4=O)sc3nc2c1	i	17	-8	i	9	0	i	28%*	-1.1	10
O=S1(=O)CC(N2CCCC2)CN1Cc1cn(Cc2ccccc2)nn1 (stereo not given)	/	/	-14	/	12	1	/	/	/	/
C[C@@H]1CN([C@H](C)CO)C(=O)c2cc(C#C[C@@H](C)O)cnc2O[C@H]1CN(C)C(=O)c1ccc(F)cc1	/	/	-2	/	-1	0	/	/	/	/
COc1ccc(Nc2nc(N3CCCCC3)c3ccccc3n2)cc1	i	4	0	100*	17	2	20%*	i	-1.3	-29
c1ccc2c(c1)[nH]c1c(N3CCSCC3)ncnc12	i	-1	6	25*	-7	4	28%*	i	-0.88	-20
CC(Sc1nc2ccccc2s1)C(=O)c1c(N)n(C)c(=O)n(C)c1=O (stereo not given)	i	4	-10	100*	10	1	i	i	-1.2	-8
Cc1cc2nc(C(C)(C)C)c(Cc3ccccc3C(F)(F)F)n2c(C)c1Br	/	/	0	/	12	1	/	/	/	/
OCCN(Cc1ccccn1)Cc1ccccn1	/	/	-12	/	18	2	/	/	/	/
COc1cccc(NC(=O)Nc2nc(-c3ccc(OC)c(OC)c3)cs2)c1	i	0	18	25*	-27	11	20%*	i	-1.1	-4
COC(=O)CCn1c(C)cc(C(=O)COc2ccccc2C(N)=O)c1C	i	1	4	i	6	18*	21%*	i	-1.2	-8
N#C/C(=C\c1ccco1)c1nc2ccccc2s1	i	2	0	i	7	1	/	/	/	/
CC1CCCCC1NC(=O)CSc1nnc(-c2ccco2)n1N (stereo not given)	/	/	2	/	-2	0	/	/	/	/
COc1cccc(C(=O)N/N=C2/SCC(=O)N2CCc2ccc(OC)c(OC)c2)c1	i	2	-14	i	-4	0	/	/	/	/
CCOC(=O)c1c(C)n(C)c2ccc(OCC(O)Cn3c(C)nc4ccccc43)cc12 (stereo not given)	i	9	4	100*	-12	4	i	i	-1.1	-10
CCNC(=S)NS(=O)(=O)c1ccc(C)cc1	i	3	-1	i	-3	0	/	/	/	/
COCCNc1nc2cc(-c3ccc(C)cc3)sc2c(=O)n1C	/	/	13	/	-12	0	/	/	/	/
SMILES	ANO1 activ	NTR1 agonist	CHO-K1 Ca antag	ANO1 block	M1 PAM parental	CHO-K1 Ca ag	TMEM16A reconf	TMEM16A Ca cntr	Parental YFP cnt	ClC-1 inh
Cc1ccccc1OCc1nc(-c2ccc(NC(=O)c3ccco3)cc2)no1	i	6	19	25*	-9	1	i	i	-1	-10
O=C(NCc1ccc(Cl)cc1)c1ccc(Cl)cc1[N+](=O)[O-]	i	-1	-3	i	8	0	/	/	/	/
O=C(NCC1CCCO1)c1ccc(Br)c(S(=O)(=O)N2CCOCC2)c1 (stereo not given)	i	-2	5	/	-8	0	/	/	/	/
CCOC(=O)c1nnn(-c2nonc2-n2cccc2)c1CN1CCCCC1	-6.9*	10	2	100*	1	-1	i	i	-1.1	-14
CCOC(=O)C1=C(N)Oc2cc(O)ccc2C1c1cccnc1 (stereo not given)	i	7	-6	100*	10	1	30%*	i	-1.2	-10
CC(Oc1ccc(F)cc1)c1ccnc2nc(/N=C/N(C)C)nn12 (stereo not given)	i	0	1	i	-11	0	/	/	/	/
COC(=O)C1CCN(C(=O)c2cc(S(=O)(=O)N3CCCCC3)ccc2Cl)CC1	i	4	-8	/	15	1	/	/	/	/
CCOC(=O)c1ccc2c(c1)nc(C1CCN(S(=O)(=O)c3cccs3)CC1)n2CC	i	2	-6	25*	3	15*	i	i	-1	-6
Cc1ccccc1-c1cc(C(=O)n2cccn2)c2cc(Cl)ccc2n1	i	0	-12	25*	24	0	i	i	-0.99	-10
CCOc1ccccc1C1CC(=O)Nc2cc3c(cc21)OCCO3 (stereo not given)	/	7	22	i	-7	0	/	/	/	/
Cc1ccc(Nc2nc(-c3cccnc3)nc3ccccc23)cc1	i	22	-8	i	7	4	/	/	/	/
CS(=O)(=O)C1=NSC2=NC(=O)/C(=C\c3cccn3-c3ccccc3Cl)C(=N)N21	i	2	-7	i	24	0	/	/	/	/
CC(C)(C)c1ccc(/C=C2\Oc3cc(O)ccc3C2=O)cc1	i	11	1	i	-7	6	/	/	/	/
CCC(C)(C)n1nnnc1CN(Cc1ccco1)Cc1cc2cc3c(cc2[nH]c1=O)OCO3	i	2	-13	i	10	0	/	/	/	/
